Among the data in PubChem BioAssay AID2315 (National Center for Advancing Translational Sciences (NCATS), 2010) are inhibition values, retold here.

Values joined by “and” are separate entries in the source; they are usually repeats but may differ in a detail not shown here. Equal values may be shown once. Hit rate of the full screen: of about 290,000 compounds, about 27,000 (9.3%) were called active. Shown is part of a subset that was picked to be rich in actives. A number with no mark means an inactive call. No stated cut-off is given here; in the data, active means inhibition mostly above about 28% (no sharp cut-off); inactive means mostly below about 43%.

A short description of the assay: A qHTS for Small Molecule Inhibitors of Shiga Toxin. Further: 0% is about no effect. Conditions: Vero cells, Shiga toxin protein synthesis inhibition reporter; at 38.7 µM, stronger effect = higher value.
Take `CCOc1ccc(CCNC(=O)Nc2ccccc2)cc1OCC`: the inhibition is 7.13%.
With `CC(=O)N1CCC(C(=O)OCc2ccc(Cl)cc2)(c2ccccc2)CC1`, the inhibition was -6.33%.
For the compound `COCC(=O)Nc1c(C(=O)N2CCCC2)oc2ccccc12`, the inhibition was 3.56%.
As for `COc1ccc(-c2nc3ccccc3c(=O)n2CCc2ccc(O)cc2)cc1`, the inhibition was 40.9%.
With `O=C(Cc1c(F)cccc1Cl)Nc1ncc([N+](=O)[O-])s1` the figure was 75.5% (active); with `CCNC(=O)CCc1nc(-c2ccc(C)cc2)no1`, 34.3%.
With `NC(=O)COc1ccc(NC(=O)c2ccccc2-c2ccccc2)cc1` the figure was -16.2%; with `CC(C)CN(C(=O)c1cccc(S(=O)(=O)N2CCCCC2)c1)C1CCS(=O)(=O)C1` (stereo not drawn), -6.54%; with `COc1ccc(C2CC(O)(c3ccccc3)Oc3cc(C)cc(C)c32)cc1` (stereo not drawn), 17.1%.
For the compound `N#Cc1nc(Cc2ccccc2)oc1NCCc1ccccc1`, the inhibition was 64.7% (active).
Turning to `COc1ccccc1OCC(O)CN1CCOCC1` (stereo not drawn), the inhibition is -3.66%.
With `CC(C)c1nnc(NC(=O)C2CC(=O)N(CCc3ccc(F)cc3)C2)s1` (stereo not drawn) the figure was -7.25%; with `Cc1cccc(N2Cc3ccccc3C2=NC(=O)c2ccc(Cl)nc2)c1`, 0% (active); with `CNC(=O)c1sc(NCc2ccccc2OC)nc1C`, 4.08%.
With `CCOC(=O)c1cc(C(=O)Nc2ccc(S(=O)(=O)Nc3ccc(OC)cc3)cc2)nn1C`, the inhibition was 5.33%.
Turning to `O=C(Nc1ccc(S(=O)(=O)N2CCCCCC2)cc1)c1c(F)cccc1F`, the inhibition was 22.1%.
As to `Cc1c(Cl)cccc1NC(=O)NCc1ccc(C)n1C`, the inhibition was -6.17%.
Then `CCSc1ncc(Cl)c(C(=O)Nc2cc(C)ccc2C)n1`, with -1.29%; and `C=CCN1CCN(C(=O)CCCc2ccccc2)CC1`, with 9.38%.
Then `COC(=O)c1sccc1NC(=S)Nc1ccc(C)cc1`, with 39.9% (active); and `COc1ccc(C)cc1NC(=O)CNCc1cccs1`, with -6.47%; and `Cc1cccc(C(=O)N2CCc3c([nH]c4ccccc34)C2CC(C)C)n1` (stereo not drawn), with 52.7% (active).
Then `Cc1ccc(C(=O)NC23CC4CC(CC(C4)C2)C3)c(Cl)c1`, with 6.22%; and `COC(=O)CSc1nc(C2CC2)nc2ccccc12`, with -5.63%; and `O=C(CNC(=O)c1ccc(Br)o1)NCC1CCCO1` (stereo not drawn), with -17.7%.
On to `CC(C)C(=O)Nc1c2c(nn1-c1ccccc1)CSC2`, for which the inhibition was -0.685%.
As for `CCOC(=O)C1(Cc2ccccc2C)CCCN(C(=O)CN2C(=O)CSC2=O)C1` (stereo not drawn), the inhibition was 78.9% (active).
In the case of `CCS(=O)(=O)C1=NSC2=NC(=O)/C(=C\c3ccc(OS(=O)(=O)c4ccccc4)cc3)C(=N)N21`, the inhibition was 14.7%.
Then `CCc1ccc(NC(=O)CS(=O)CC(=O)N2CCN(c3ccccc3F)CC2)cc1` (stereo not drawn), with 9.39%; and `Cc1ccc(-c2csc(NC3OC(=O)c4ccccc43)n2)cc1` (stereo not drawn), with 30% (active).
Turning to `Cc1ccc(-c2cn3cc(C)ccc3n2)cc1`, the inhibition was -49.3%.
With `Cc1nn(-c2ccccc2)c(Cl)c1/C=C/C(=O)c1ccc(O)cc1`, the inhibition is 37.6%.
With `COc1ccc2nc(Nc3nc4ccc(NC(C)=O)cc4s3)sc2c1` the figure was 35.3%; with `CN(Cc1ccccc1)C(=O)COc1ccccc1`, 60.6% (active).
Then `Cc1cccc(N(Cc2ccccc2)C(=O)c2ccccc2F)c1`, with 41.2%; and `Cc1cc(C)nc(SCC(=O)c2ccc(Cl)cc2)n1`, with -6.93%; and `Cc1ccc(Cn2nnc3c(=O)[nH]c(C4CCN(S(=O)(=O)/C=C/c5ccccc5)CC4)nc32)cc1`, with -13.7%.
With `COc1ccc(CNC(=O)CN(Cc2ccccc2Cl)C(=O)c2csnn2)cc1` the figure was -3.03%; with `C[C@H](NC(=O)c1nc[nH]c1C(=O)NCC(=O)OC(C)(C)C)C(=O)OCc1ccccc1`, -5.08%.
Regarding `CCOC(=O)c1c(N)nn(C(=O)c2ccccc2)c1-c1ccccc1`, the inhibition was -3.34%.
Then `COc1ccc(CNC(=O)/C(C#N)=C/c2cccc(OC)c2OC)cc1`, with -10.4%; and `COc1ccccc1N1CCN(S(=O)(=O)CCNC(=O)c2ccc(OC(C)C)cc2)CC1`, with -4.39%; and `Oc1ccc(/C=N/Nc2nc(-c3ccccc3F)nc3ccccc23)c(O)c1`, with 16%.
With `COc1ccccc1NC(=O)c1ccc2nc(N3C(=O)CCC3=O)sc2c1` the figure was 36%; with `Cc1ccc(CNC(=O)C2(C(F)(F)F)C/C(=C\Cc3ccccc3)CCCO2)o1` (stereo not drawn), -4.26% and 0.0699%; with `CC(OC(=O)c1ccccc1N1C(=O)C2C3CCC(C3)C2C1=O)C(=O)c1ccccc1` (stereo not drawn), 5.16%.
With `O=C(c1cnc(Cl)c(Cl)c1)N1CCN(S(=O)(=O)c2ccc(F)cc2)CC1` the figure was 1.5%; with `CC(=O)c1ccc(N2Cc3ccccc3C2)cc1`, 79.3% (active); with `O=C(Nc1cccc(Cl)c1)OCc1ccccn1`, 98% (active).
With `COc1ccc(CNC(=O)c2cc(=O)c3c(C)cc(C)cc3o2)cc1`, the inhibition is -1.33%.
With `O=C(Nc1cc(C(=O)Nc2ccc(S(=O)(=O)O)cc2)cc(C(=O)Nc2ccc(S(=O)(=O)O)cc2)c1)Nc1cc(C(=O)Nc2ccc(S(=O)(=O)O)cc2)cc(C(=O)Nc2ccc(S(=O)(=O)O)cc2)c1` the figure was -5.01%.
Turning to `CN(C)c1ccc(C(CNC(=O)c2ccc(F)cc2)c2c[nH]c3ccccc23)cc1` (stereo not drawn), the inhibition is 5.91%.
`CC(=O)c1ccc(NC(=S)NC(=O)CC(C)C)cc1`: the inhibition was 26.8% (active).
In the case of `COc1ccc(/C=N/NS(=O)(=O)c2ccc(NC(C)=O)cc2)cc1`, the inhibition was 24.7%.
Then `O=C(c1ccc2c(c1)OCO2)N1CCOCC1`, with 1.95%; and `Cc1occc1C(=O)Nc1nnc(C2CCCCC2)s1`, with 60.1% (active).
Then `Cc1cccc(OC(C)C(=O)N2CCc3ccccc3C2)c1` (stereo not drawn), with -13.5%.
With `CCCc1cc(=O)n2[nH]c(C)c(-c3ccc(Cl)cc3)c2n1` the figure was -5.47%.
As to `S=C(Nc1cccc(Cl)c1)Nc1ccc2cn[nH]c2c1`, the inhibition was 34.5%.
Consider `O=C(Oc1cccc(NC2=NS(=O)(=O)c3ccccc32)c1)c1ccncc1`, for which the inhibition is 2.4%.
Then `O=C(c1cccs1)N(Cc1cc2ccccc2[nH]c1=O)CC1CCCO1` (stereo not drawn), with -16%; and `CNc1nc(-c2ccccc2)cc(-c2ccccc2)n1`, with 1.28%.
As to `NC(=O)Cn1cc(/C=N\NS(=O)(=O)c2ccccc2)c2ccccc21`, the inhibition is -5.18%.
On to `Cc1cccc(-c2nnc(SCC(=O)O)n2Cc2ccccc2)c1`, for which the inhibition is -7.35%.
Then `COc1ccc(N/N=C2/CCCCC2=O)cc1`, with 34.6%; and `COc1ccccc1OCc1nc2ccccc2s1`, with 63.5% (active).
With `COc1ccc(NC(=O)c2cc([N+](=O)[O-])ccc2NC(=O)CNC2CCCCC2C)c(OC)c1` (stereo not drawn) the figure was 7.27%; with `O=C(COC(=O)/C(=C/c1cccs1)c1cccs1)NCc1ccccc1Cl`, 13.7%; with `CCc1ccc(NC(=O)Cn2ncn3c(cc4ccccc43)c2=O)cc1`, 5.27%.
Then `COc1ccc(N2CCN(C(=O)C3CCN(C(=O)c4ccccc4Cl)CC3)CC2)cc1`, with 26.7%.
Consider `COc1cccc(CN(C)C(=O)CC23CC4CC(CC(C4)C2)C3)c1OC`, for which the inhibition was -11.5%.
Then `Cc1nc(SCC(=O)Nc2cc(C)on2)c2c3c(sc2n1)CCCC3`, with 21.2% (active).
For `COC(=O)c1cc(NC(=O)C2C3C=CC(C3)C2C(=O)O)cc(C(=O)OC)c1` (stereo not drawn), the inhibition is -19%.
Take `COc1ccc(C(=O)NC(C)c2nccs2)cc1OC1CCN(C(C)C)CC1` (stereo not drawn): the inhibition is -1.47%.
`NC(=O)CN1CCCC1c1ccc2c(c1)OCCO2` (stereo not drawn): the inhibition was -2.56%.
With `COc1cccc(NC(=O)CN(C)C(=O)Cc2ccc(Cl)cc2Cl)c1` the figure was -4.77%.
Turning to `O=C(Cn1c(=O)n(CC2CS2)c2ccccc21)N1CCCCC1` (stereo not drawn), the inhibition was -7.24%.
Then `COc1ccccc1-c1nnc(SCC(=O)Nc2ccccc2)o1`, with 22.9%.
Then `CN(c1ccc(C(=O)N2CCc3ccccc3C2)cc1)S(C)(=O)=O`, with 52.2% (active); and `CCOC(=O)COn1c(=O)c(-c2ccc(OCC)cc2)[n+]([O-])c2ccccc21`, with 44.1%; and `Cc1ccnc(NC(=O)CCC(=O)N(CC(=O)NCc2ccccc2)Cc2ccco2)c1`, with -4.34%.
Take `Cc1ccc(C(C)C)c(OCCSc2nc3ccccc3n2CC(=O)O)c1`: the inhibition was -6.58%.
`NC(=O)c1ccc(NC(=O)COC(=O)c2c3c(nc4ccccc24)/C(=C\c2ccc4c(c2)OCO4)CCC3)cc1`: the inhibition is 59.8% (active).
For the compound `CN1CCN(/N=C/c2ccc(-c3ccc([N+](=O)[O-])cc3)o2)CC1`, the inhibition was 46.8% (active).
With `CCNS(=O)(=O)c1ccc(CCC(=O)N2CCN(c3cc(Cl)ccc3C)CC2)cc1`, the inhibition was -3.72%.
`CCN(CC)c1ccc(C(=O)N/N=C/c2ccc(N3CCOCC3)cc2)cc1`: the inhibition is -11.2%.
Then `Cc1ccc(S(=O)(=O)N2CCCC(C(=O)N3CCN(C)CC3)C2)cc1` (stereo not drawn), with -6.59%; and `Fc1ccc2nc(N3CCCCC3)sc2c1`, with 82% (active).
With `Cc1c(C(=O)N2CCN(c3ccc(F)cc3)CC2)oc2c1C(=O)CCC2` the figure was -4.3%; with `Cc1c(C)c2c(OCC(=O)NCCCO)cc3c(c2oc1=O)CCC(C)(C)O3`, -7.03%.
`CCCCC(c1nnnn1CS(=O)(=O)c1ccc(C)cc1)N1CCC(C(N)=O)CC1` (stereo not drawn): the inhibition was -8.35%.
Then `Cc1ccc(C(C(=O)NC2CCCC2)N(Cc2ccco2)C(=O)CCC(=O)Nc2ccccn2)cc1` (stereo not drawn), with -14.7%.
With `Cn1c(=O)n(C)c2cc(C(=O)Nc3ccc4c(c3)OCO4)ccc21` the figure was 33.6% (active).
